Assay outcomes (PubChem)
Shown are actives, neighbours in structure and some others; about 2.9% of the full set was active somewhere.
Mm-Cpn inhibitor: M. maripaludis TRiC chaperonin inhibition; purified Mm-Cpn ATPase, ADP Transcreener TR-FRET; Potency, µM (highest dose often 76.9 µM), usual class: inhibitors; 330,000 tested, 0.031% active; active means well fitted inhibition curve with a large enough effect; inconclusive means small, poorly fitted or top-dose-only effect; further: nearly all actives have a fitted effect of over 80% in size
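ATPase turnover read by TR-FRET ADP competition (Eu cryptate antibody/ADP-d2, 665/590 nm): 10uM ATP final, 25nM Mm-CPN final, 30 min 37degC after 10-min compound preincubation, pH 7.4 Tris/KCl/MgCl2/DTT buffer.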
Rango-impB inh: prevents formation of the Rango-importin beta complex. Q14974. Rango CFP/YFP FRET sensor + importin beta, 45 min. Potency, µM (highest dose often 92.2 µM). 340,000 tested, 0.031% active. AID 540263; further: nearly all actives have a fitted effect of over 15% in size
Target sequence (Q14974 whole entry, looked up): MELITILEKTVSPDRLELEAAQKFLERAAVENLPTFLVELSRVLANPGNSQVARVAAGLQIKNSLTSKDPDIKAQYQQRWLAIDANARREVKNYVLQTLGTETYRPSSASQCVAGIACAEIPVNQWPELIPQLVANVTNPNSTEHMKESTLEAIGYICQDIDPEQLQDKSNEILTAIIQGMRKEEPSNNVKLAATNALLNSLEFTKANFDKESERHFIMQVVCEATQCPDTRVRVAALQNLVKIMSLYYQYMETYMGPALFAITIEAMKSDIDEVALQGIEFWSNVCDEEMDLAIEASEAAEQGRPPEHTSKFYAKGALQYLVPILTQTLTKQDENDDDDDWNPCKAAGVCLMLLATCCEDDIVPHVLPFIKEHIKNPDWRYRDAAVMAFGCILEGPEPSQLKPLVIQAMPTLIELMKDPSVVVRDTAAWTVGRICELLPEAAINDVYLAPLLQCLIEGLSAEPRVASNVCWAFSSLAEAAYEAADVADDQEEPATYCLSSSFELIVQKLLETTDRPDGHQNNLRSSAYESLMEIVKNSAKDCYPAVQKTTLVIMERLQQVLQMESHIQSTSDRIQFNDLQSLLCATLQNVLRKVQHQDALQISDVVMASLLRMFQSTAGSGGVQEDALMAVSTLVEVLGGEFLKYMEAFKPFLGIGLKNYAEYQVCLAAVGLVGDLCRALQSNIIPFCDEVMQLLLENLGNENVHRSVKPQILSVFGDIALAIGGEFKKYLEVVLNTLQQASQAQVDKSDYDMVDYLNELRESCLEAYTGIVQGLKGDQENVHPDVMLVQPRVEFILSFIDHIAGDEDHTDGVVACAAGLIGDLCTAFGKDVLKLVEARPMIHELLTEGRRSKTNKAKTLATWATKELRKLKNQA
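FRET biosensor (snurportin 1 IBB flanked by EYFP and cerulean), 50 nM, with compound 5 min, then 0.125 microM importin beta in PBS, 1 mM DTT, 0.02% Tween-20, 0.1% BSA. CFP/YFP ratio read after 45 min at room temperature; pre-read flags interference.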
D3 antag: blocks the human D3 dopamine receptor. P35462. D3R cells, DiscoveRx beta-arrestin luminescence, antagonist mode; stronger effect = lower value. 360,000 tested, 2.5% active. AID 652054. max response, negative = inhibition, %; in the data active means max response below about -50%; inconclusive means no clear call, values can overlap the other calls
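Cells expressing the human receptor were seeded at 1500 cells/well, incubated overnight at 37 degrees C in 5% CO2, then exposed to library compounds with dopamine controls for 90 minutes at 37 degrees C before luminescent detection.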
Rango dissoc inh: inhibition of RanGTP-driven Rango-importin beta dissociation | 340,000 tested, 0.071% active | O95149+P62826 | Potency, µM (highest dose often 46.1 µM) | AID 540253 | Biochemical FRET Rango-importin beta, RanGTP-induced dissociation; further: nearly all actives have a fitted effect of over 45% in size
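FRET read at 45 min, room temperature: inhibitors block the CFP/YFP signal rise when RanGTP (0.6 uM Ran, 2 mM GTP, 0.2 uM RCC1) frees Rango (0.1 uM) from importin beta (0.25 uM). Pre-read after 5 min compound exposure flags interference.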
D3 ag: D3 dopamine receptor (human) agonism; P35462; D3R DiscoveRx beta-arrestin cells, luminescence, 90 min; max activation, %; 410,000 tested, 0.58% active; in the data active means max activation above about 30%
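Agonist mode: compounds and dopamine controls were applied to plated cells for 90 min at 37 degrees C after an overnight attachment at 1500 cells/well. Luminescent read-out followed 30 - 60 minutes at room temperature with DiscoveRx detection reagent.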
PTAP TSG101 blk: blocks PTAP/TSG101 interaction to inhibit HIV-1 budding | Fluorescence polarization, FITC-PTAP peptide / Tsg101 binding | Potency, µM (series often up to 115 µM), hits mostly inhibitors | 340,000 tested, under 10 active | AID 493005; active means well fitted inhibition curve with a large enough effect in the main read-out, with a control signal flat, not every such curve was filed as active; inconclusive means small, poorly fitted or top-dose-only effect, or effect the other way, or a change in a side signal; inactive means no such curve, though single readings can be large or run the other way
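Tsg101 binding domain (10 uM final) was mixed with compound and a FITC-labeled PTAP peptide (50 nM final) in HEPES pH 7.5 buffer with NaCl, Tween 20, EDTA and TCEP; fluorescence polarization was read after 20 min at r.t.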
Hits are given with their value; i = inactive; ? = inconclusive; nt = no result given. Unless noted, the call rests on the fitted dose curve.

SMILES	Mm-Cpn inhibitor	Rango-impB inh	D3 antag	Rango dissoc inh	D3 ag	PTAP TSG101 blk
Clc1ccc2nc(-c3cccs3)c(Nc3ccc4c(c3)OCCO4)n2c1	nt	nt	nt	nt	i	nt
Cc1ccc(CNC(=O)c2ccc(Cn3c(SCc4ccccc4F)nc4cccnc43)cc2)cc1	nt	nt	nt	nt	i	nt
CSc1nc(=O)n(CCC#N)nc1SC	nt	nt	-65.0	nt	i	nt
COC(=O)c1cnn2c(C)c(Cc3c(C)cc(C)cc3C)c(C)nc12	nt	nt	nt	nt	i	nt
COc1ccc(CN2CCC(C(=O)N(C)CCc3ccc(OC)c(OC)c3)CC2)c(OC)c1	i	i	i	i	i	i
COc1cccc(NC(=O)NC2CCN(Cc3nnnn3Cc3ccc(F)cc3)CC2)c1	i	i	i	i	i	i
COc1ccc(NC(=O)Nc2nnc(N(CC(C)C)CC(C)C)s2)c(OC)c1	nt	nt	nt	nt	i	nt
COc1ccc(/C=C/C(=O)c2ccc(OC)cc2OC)c(OC)c1	nt	?	i	?	34.9	i
O=C(O)c1cc(-n2nnnc2SCc2ccc([N+](=O)[O-])cc2)ccc1Cl	i	i	-53.9	i	i	i
COCCNC(=O)C1CCCN(C(=O)c2ccnc(Cl)c2)CC1 (stereo not given)	nt	nt	i	nt	i	nt
CCOC(=O)C1CCN(c2ccccc2CN2CCN(c3ccccc3OCC)CC2)CC1	i	i	-75	i	i	i
CC(=O)c1ccc(S(=O)(=O)N2CCN(CCOc3ccccc3)CC2)cc1	i	i	-58.9	i	i	i
COC(=O)c1ccc(CNC(=O)c2nc(Cn3nc(C)c(Br)c3C)no2)cc1	nt	nt	nt	nt	i	nt
CCCN1CCN(c2cc3c(cc2F)c(=O)c(S(=O)(=O)c2ccc(Cl)cc2)cn3C)CC1	nt	nt	nt	nt	i	nt
Cc1cccc(NC(=O)CSc2nc3c([nH]c4ccccc43)c(=O)n2C)c1	i	i	-70	i	i	i
O=C(c1cccc(Cl)c1)n1nc(-c2cccnc2)nc1NCc1ccccc1	nt	nt	nt	nt	i	nt
O=C(NC(=O)N1CCCc2ccccc21)c1ccccc1	i	i	i	i	i	i
CCOC(=O)c1ccc(NC(=O)CCc2c(C)n(CC)c3cc(-c4ccccc4OC)nn3c2=O)cc1	nt	nt	nt	nt	i	nt
Cc1cc(C[n+]2ccsc2N)c2ncccc2c1	39.8µM	i	i	i	i	i
CCCCn1nnnc1C1(C)CCC(=O)N1CCCn1ccnc1 (stereo not given)	nt	nt	-106	nt	i	nt
CCOC(=O)c1ccc(N2C(=O)c3n[nH]c(C)c3C2c2ccccc2OC)cc1 (stereo not given)	nt	nt	nt	nt	i	nt
Brc1ccccc1OCCN1CCCC1	nt	i	-62	i	i	i
Cc1cccc(C)c1NC(=O)CC12CCCN1CCC2	nt	nt	nt	nt	i	nt
CCc1cccc(C)c1NC(=O)CSc1nnc(CC)n2c1cc1occc12	nt	nt	nt	nt	i	nt
CC(=O)Nc1ccc(OCC(O)CN2CCN(c3ccc(Cl)cc3)CC2)cc1 (stereo not given)	i	i	-72.0	i	i	i
SMILES	Mm-Cpn inhibitor	Rango-impB inh	D3 antag	Rango dissoc inh	D3 ag	PTAP TSG101 blk
Oc1ccc(Cl)cc1C1=NNC(c2cccs2)C1 (stereo not given)	i	?	i	i	i	i
CCn1c(N2CCN(S(=O)(=O)c3ccc(Cl)cc3)CC2)nc2ccccc21	i	i	i	i	44	i
CCOc1ccc(NC(=O)C(=O)NCCN2CCN(C(=O)c3ccc(C)cc3)CC2)cc1	i	i	-59.9	i	i	i
O=C(/C=C/c1cccc([N+](=O)[O-])c1)n1cnc2ccccc21	i	i	-104	i	i	i
COC(=O)C1=C(C(=O)c2ccccc2)C(c2ccc(O)c(OC)c2)n2nnnc2N1 (stereo not given)	i	i	i	i	i	i
Oc1ccc(CCNc2c3ccccc3nc3ccccc23)cc1O	i	?	i	?	124.0	i
Cc1ccc(C2CC(=O)N3CN(Cc4ccco4)CSC3=C2C#N)cc1 (stereo not given)	i	?	-58.7	i	i	i
COc1ccc(C(=O)Nc2cccc(-c3cn4ccsc4n3)c2)c(OC)c1	nt	nt	nt	nt	63	nt
O=C(Nc1ccccc1-c1ccccc1)NC1CC2CCCC(C1)N2CCc1ccccc1 (stereo not given)	i	i	i	i	i	i
N=c1sccn1CC(=O)NCCc1ccc(Cl)cc1Cl	i	i	-50.0	i	i	i
CCCCNc1c(-c2ccc(SC(C)CC)c(OC)c2)nc2ccc(C)cn12 (stereo not given)	i	?	i	?	55	i
CC(C)CCNC(=O)c1ccc(Cn2c(=O)c3cccn3c3cccnc32)cc1	nt	nt	nt	nt	i	nt
COc1ccc(CNC(=O)CCc2cn(C)c3ccccc23)cc1	nt	nt	nt	nt	i	nt
C=Cc1c(C)c2cc3nc(cc4[nH]c(cc5nc(cc1[nH]2)C(C)=C5CCC(=O)OC)c(CCC(=O)O)c4C)[C@@]1(C)C3=CC=C(C(=O)OC)[C@H]1C(=O)OC	nt	nt	nt	nt	i	nt
COc1cc(C(=O)Nc2nnc(S(=O)(=O)N(C)c3ccccc3)s2)cc(OC)c1OC	nt	nt	nt	nt	i	nt
